{"source": "PubChem BioAssay", "note": "Values without a mark were called inactive. The rule behind the calls is not given here."}
{"target": "Pantothenate synthetase (Mycobacterium tuberculosis (strain ATCC 25618 / H37Rv)) (UniProt P9WIL5)", "sequence (P9WIL5 whole entry, looked up)": "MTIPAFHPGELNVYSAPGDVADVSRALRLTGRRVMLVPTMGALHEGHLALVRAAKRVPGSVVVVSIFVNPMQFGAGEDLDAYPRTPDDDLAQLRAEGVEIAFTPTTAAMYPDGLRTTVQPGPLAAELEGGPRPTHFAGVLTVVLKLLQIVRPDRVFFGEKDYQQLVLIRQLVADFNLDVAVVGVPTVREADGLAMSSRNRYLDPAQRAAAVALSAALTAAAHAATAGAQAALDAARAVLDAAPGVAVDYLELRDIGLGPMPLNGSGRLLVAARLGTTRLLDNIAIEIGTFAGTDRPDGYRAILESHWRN", "experiment": "Coupled enzyme confirmation of inhibitors against recombinant Mtb PanC (AID 375);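 note: 0% = full reaction with vehicle and 100% = no enzyme background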", "conditions": "coupled enzyme assay; at 10 µM, active compounds read high", "units": {"inhibition": "%"}}
{"smiles": "O=C(Nc1cccc(O)c1)c1ccccc1", "inhibition": 0}
{"smiles": "CCOc1ccccc1NC(=O)C1CCCN(C(=O)NCc2ccccc2)C1", "note": "(stereo not given)", "inhibition": 8}
{"smiles": "C/C(=N\\O)C(=O)NCCCNCCCN(C)C", "inhibition": 2}
{"smiles": "O=C(CSc1nc2ccccc2o1)N1CCN(C(=O)c2ccco2)CC1", "inhibition": 0}
{"smiles": "CSCCC(NC(=O)CCN1C(=O)c2ccccc2C1=O)C(=O)O", "note": "(stereo not given)", "inhibition": 0}
{"smiles": "O=c1c2nnn(Cc3ccccc3)c2ncn1-c1ccccc1", "inhibition": 0}
{"smiles": "O=C(OCc1nnc(-c2ccccc2)o1)c1ccc(S(=O)(=O)NCc2ccco2)cc1", "inhibition": 0}
{"smiles": "Cc1ccnc(NS(=O)(=O)c2ccc(N=CC3=C(O)CC(C)(C)CC3=O)cc2)n1", "inhibition": 11}
{"smiles": "CCn1nnnc1NCc1cccn1C", "inhibition": 5}
{"smiles": "Cc1cc(=O)n(-c2ccc3ccccc3n2)[nH]1", "inhibition": 6}
{"smiles": "COc1ccc2[nH]c(=O)c(CNC3CCCCC3)cc2c1", "inhibition": 0}
{"smiles": "COc1ccccc1CNC(=O)CCn1c(=O)[nH]c2ccsc2c1=O", "inhibition": 2}
{"smiles": "CC(C(=O)Nc1ccccc1-c1ccccc1)N1CCN(C(=O)c2ccco2)CC1", "note": "(stereo not given)", "inhibition": 0}
{"smiles": "CCOC(=O)CSc1nc2c(c(-c3ccc(C)o3)c1C#N)CCCC2", "inhibition": 0}
{"smiles": "O=C(OCC(=O)N1CCC(Cc2ccccc2)CC1)c1ccc[nH]c1=O", "inhibition": 0}
{"smiles": "COC(=O)Cn1c(CN2CCOCC2)nc2c1c(=O)n(C)c(=O)n2C", "inhibition": 0}
{"smiles": "O=C(CSc1nnnn1C1CCCCC1)N1CCc2ccccc21", "inhibition": 0}
{"smiles": "O=C(Nc1cccnc1)Nc1ccccn1", "inhibition": 0}
{"smiles": "CCOC(=O)C(C(=O)OCC)C(C)C#CCN1CCCCC1", "note": "(stereo not given)", "inhibition": 4}
{"smiles": "O=C1c2cccnc2C(O)N1Cc1ccc(F)cc1", "note": "(stereo not given)", "inhibition": 9}
{"smiles": "COc1ccc(Cl)cc1Nc1nc(NCCO)nc(N2CCCC2)n1", "inhibition": 9}
{"smiles": "COc1ccc(S(=O)(=O)NCc2ccco2)cc1-c1nnc2c3ccccc3c(C)nn12", "inhibition": 8}
{"smiles": "COc1ccccc1N1CC(C(=O)Nc2cccc(C(=O)O)c2)CC1=O", "note": "(stereo not given)", "inhibition": 0}
{"smiles": "CCCCOC(=O)c1[nH]c2c(c1C)C(=O)CC(c1cc(OC)c(OC)c(OC)c1)C2", "note": "(stereo not given)", "inhibition": 10}
{"smiles": "Cc1c(/C(O)=C2/C(=O)C(=O)N(CCN3CCOCC3)C2c2cccnc2)cnn1-c1ccccc1", "note": "(stereo not given)", "inhibition": 1}
{"smiles": "Cc1onc(-c2ccccc2)c1C(=O)Nc1sc2c(c1C(N)=O)CCC2", "inhibition": 5}
{"smiles": "CCC(=O)N/C(N)=N/c1nc(C)c2cc(OC)ccc2n1", "inhibition": 0}
{"smiles": "O=C(c1ccco1)N1CCN(c2nc(C(F)(F)F)nc3c2nnn3Cc2ccccc2)CC1", "inhibition": 0}
{"smiles": "O=C(c1cccs1)N1CCN=C1SCc1ccccc1", "inhibition": 4}
{"smiles": "COc1cc(C2C(C#N)=C(N)Oc3cc(N)ccc32)cc(OC)c1OC", "note": "(stereo not given)", "inhibition": 2}
{"smiles": "COc1ccccc1CNC(=O)C1CCCN(S(=O)(=O)c2cnc[nH]2)C1", "note": "(stereo not given)", "inhibition": 0}
{"smiles": "O=C1c2ccccc2C(=O)N1C/C=C/c1ccccc1", "inhibition": 2}
{"smiles": "O=C(CCN1CCN(CCO)CC1)Nc1ccc(OCc2ccccc2)cc1", "inhibition": 6}
{"smiles": "O=C(NC1CCCCC1NC(=O)c1ccco1)c1ccco1", "note": "(stereo not given)", "inhibition": 0}
{"smiles": "Cc1cc(C)c2c(=O)[nH]c(=O)n(Cc3ccccc3)c2n1", "inhibition": 0}
{"smiles": "CCCCSCCCNC(=O)CS(=O)Cc1nc(-c2cccc(C)c2)oc1C", "note": "(stereo not given)", "inhibition": 6}
{"smiles": "C=CCSC1=C(C#N)C(c2ccccc2OCC)CC(=O)N1", "note": "(stereo not given)", "inhibition": 0}
{"smiles": "Cc1ccc(CNC(=O)C2CCCN(S(=O)(=O)c3cnc[nH]3)C2)cc1", "note": "(stereo not given)", "inhibition": 2}
{"smiles": "COc1ccc(Cc2nc(-c3ccc(NC(=O)c4cccnc4)cc3)no2)cc1", "inhibition": 0}
{"smiles": "O=C(O)c1ccccc1Nc1cccc(C(F)(F)F)c1", "inhibition": 2}
